# Values without a mark were called inactive. The rule behind the calls is not given here.
# Test system: Aerobactin synthetase IucA (Klebsiella pneumoniae hvKP1)
# Experiment: IucA enzyme inhibition, primary screen, biochemical, Spectrum library (AID 1346200);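 note: 100% = wells without compound and 0% = wells lacking enzyme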
# Conditions: malachite green pyrophosphate, A620, at 8 µM, hits give low values
row,Compound,activity remaining
1,CC(=O)O[C@H]1[C@@H]2[C@@H](OC(=O)Cc3ccccc3)[C@@H](C)C[C@]2(OC(C)=O)C(=O)/C(C)=C/[C@H]2[C@H](CC[C@@]13CO3)C2(C)C,103%
2,COC1C(O)C(O)C(O)[C@@H](O)C1O (some centres not stated),106%
3,COc1cc(O)c(C(C)=O)c(OC)c1,104%
4,Cn1nnnc1SCC1=C(C(=O)O)N2C(=O)C(NC(=O)C(OC=O)c3ccccc3)C2SC1 (configuration not stated),118%
5,CC(=O)O[C@H]1CC[C@]2(C)C3CC[C@@]4(C)C(CC5O[C@@]6(CCC(C)CO6)[C@@H](C)C54)C3CC[C@@H]2C1 (some centres not stated),84.2%
6,OCC(O)C(O)C(O)C(O)C(O)CO (configuration not stated),93%
7,NS(=O)(=O)c1cc2c(cc1Cl)NC(C(Cl)Cl)NS2(=O)=O (configuration not stated),108%

# Reference: PubChem BioAssay
